# Experimental data taken from paper PMC7862700, “An all-to-all approach to the identification of sequence-specific readers for epigenetic DNA modifications on cytosine”.
# How the values were obtained:
# Assay in all cases: DAPPL (digital affinity profiling via proximity ligation, sequencing); 10 mM Tris-HCl pH 7.5, 50 mM NaCl, 1 mM DTT, 4% glycerol, room temperature, 30 min; GST-TFs on glutathione beads, 16-mer random dsDNA library, 0.1% formaldehyde crosslink after washing; high values mean tight binding
# FEV = molecular target: T1, FEV (Homo sapiens, UniProt Q99581 1-238); settings: protein: recombinant; tags: N-terminal GST; dsDNA, one strand shown
# T1 sequence: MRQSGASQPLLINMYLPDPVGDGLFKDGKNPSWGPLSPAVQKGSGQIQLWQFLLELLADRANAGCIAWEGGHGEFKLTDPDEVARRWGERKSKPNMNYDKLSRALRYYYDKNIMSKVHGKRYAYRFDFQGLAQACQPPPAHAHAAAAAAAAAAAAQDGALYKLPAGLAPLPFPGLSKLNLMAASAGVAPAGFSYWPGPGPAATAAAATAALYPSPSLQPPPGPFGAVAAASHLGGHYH
# In short: (§1)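 Binding signal is each hexamer's read frequency for a factor divided by its frequency in the tag-only sample. The factors were GST-fused human transcription factors from yeast, captured on glutathione beads, DNA-barcoded and pooled with that sample. Pools were incubated with 200 nmole of a random double-stranded 16-mer DNA library in Tris/NaCl/DTT/glycerol buffer at room temperature for 30 min, then washed, crosslinked with 0.1% formaldehyde, proximity-ligated with BsaI/T4 ligase (1 h, 37 °C), PCR-amplified and sequenced on an Illumina NextSeq500.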
# ETV5 = ETV5 (Homo sapiens, UniProt P41161 1-510); settings: protein: recombinant; tags: N-terminal GST; dsDNA, one strand shown
# Sequence of ETV5 (P41161 whole entry): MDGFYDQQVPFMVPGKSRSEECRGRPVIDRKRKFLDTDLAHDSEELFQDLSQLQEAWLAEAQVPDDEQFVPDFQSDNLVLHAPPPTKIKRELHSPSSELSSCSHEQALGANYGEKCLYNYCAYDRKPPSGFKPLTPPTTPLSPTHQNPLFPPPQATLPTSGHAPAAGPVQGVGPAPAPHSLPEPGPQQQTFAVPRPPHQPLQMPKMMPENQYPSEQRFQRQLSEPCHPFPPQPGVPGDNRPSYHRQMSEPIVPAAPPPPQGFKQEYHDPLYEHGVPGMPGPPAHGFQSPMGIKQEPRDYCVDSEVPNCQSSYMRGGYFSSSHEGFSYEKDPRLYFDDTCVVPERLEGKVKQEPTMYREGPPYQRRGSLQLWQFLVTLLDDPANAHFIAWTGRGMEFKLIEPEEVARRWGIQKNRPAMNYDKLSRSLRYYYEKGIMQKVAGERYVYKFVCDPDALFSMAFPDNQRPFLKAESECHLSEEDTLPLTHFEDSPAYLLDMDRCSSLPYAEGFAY
# In short: as §1
# HSF1 = HSF1 (Homo sapiens, UniProt Q00613 1-529); settings: protein: recombinant; tags: N-terminal GST; chain copies: 3; dsDNA, one strand shown
# Sequence of HSF1 (Q00613 whole entry): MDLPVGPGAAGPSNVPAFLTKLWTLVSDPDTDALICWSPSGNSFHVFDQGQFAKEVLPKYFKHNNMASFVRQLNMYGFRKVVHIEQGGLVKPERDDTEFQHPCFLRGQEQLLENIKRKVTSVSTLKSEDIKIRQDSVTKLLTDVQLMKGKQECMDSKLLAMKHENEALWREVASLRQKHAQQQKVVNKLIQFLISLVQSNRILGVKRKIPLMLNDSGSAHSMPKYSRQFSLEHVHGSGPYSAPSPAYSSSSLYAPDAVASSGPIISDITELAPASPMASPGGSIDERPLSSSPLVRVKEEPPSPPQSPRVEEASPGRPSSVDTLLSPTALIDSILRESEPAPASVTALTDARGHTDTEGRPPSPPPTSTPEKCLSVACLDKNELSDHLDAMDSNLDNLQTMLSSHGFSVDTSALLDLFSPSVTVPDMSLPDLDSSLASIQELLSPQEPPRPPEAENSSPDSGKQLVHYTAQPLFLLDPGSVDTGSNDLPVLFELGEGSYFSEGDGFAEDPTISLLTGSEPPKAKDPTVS
# In short: as §1
# SPIC = molecular target: T2, SPIC (Homo sapiens, UniProt Q8N5J4 1-248); settings: protein: recombinant; tags: N-terminal GST; dsDNA, one strand shown
# T2 sequence: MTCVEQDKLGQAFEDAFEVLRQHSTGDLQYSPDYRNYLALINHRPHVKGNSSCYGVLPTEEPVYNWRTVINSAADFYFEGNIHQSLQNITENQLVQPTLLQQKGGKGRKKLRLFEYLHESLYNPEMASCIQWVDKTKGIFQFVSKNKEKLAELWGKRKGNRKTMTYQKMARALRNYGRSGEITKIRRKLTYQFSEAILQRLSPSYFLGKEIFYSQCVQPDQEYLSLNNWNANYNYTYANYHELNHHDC
# In short: as §1
# ELF4 = ELF4 (Homo sapiens, UniProt Q99607 1-663); settings: protein: recombinant; tags: N-terminal GST; dsDNA, one strand shown
# Sequence of ELF4 (Q99607 whole entry): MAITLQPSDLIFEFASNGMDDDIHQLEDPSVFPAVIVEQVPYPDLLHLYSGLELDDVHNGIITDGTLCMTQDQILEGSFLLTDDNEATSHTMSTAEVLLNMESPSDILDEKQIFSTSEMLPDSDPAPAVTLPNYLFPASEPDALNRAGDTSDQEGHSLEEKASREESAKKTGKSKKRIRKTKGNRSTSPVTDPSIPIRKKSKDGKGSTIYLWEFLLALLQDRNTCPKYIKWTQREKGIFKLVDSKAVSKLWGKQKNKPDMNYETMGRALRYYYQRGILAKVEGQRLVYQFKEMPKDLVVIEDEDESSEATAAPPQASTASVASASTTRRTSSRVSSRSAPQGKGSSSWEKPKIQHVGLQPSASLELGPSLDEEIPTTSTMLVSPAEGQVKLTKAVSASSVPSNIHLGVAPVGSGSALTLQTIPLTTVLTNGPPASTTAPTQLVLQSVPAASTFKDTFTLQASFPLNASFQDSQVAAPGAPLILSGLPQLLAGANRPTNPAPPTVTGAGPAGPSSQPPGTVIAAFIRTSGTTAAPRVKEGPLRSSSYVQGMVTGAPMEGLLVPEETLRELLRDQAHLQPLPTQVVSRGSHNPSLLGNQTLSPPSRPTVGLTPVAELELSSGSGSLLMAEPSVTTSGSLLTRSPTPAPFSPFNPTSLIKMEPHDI
# In short: as §1
# ELK4 = molecular target: T3, ELK4 (Homo sapiens, UniProt P28324-2 1-405); settings: protein: recombinant; tags: N-terminal GST; dsDNA, one strand shown
# T3 sequence: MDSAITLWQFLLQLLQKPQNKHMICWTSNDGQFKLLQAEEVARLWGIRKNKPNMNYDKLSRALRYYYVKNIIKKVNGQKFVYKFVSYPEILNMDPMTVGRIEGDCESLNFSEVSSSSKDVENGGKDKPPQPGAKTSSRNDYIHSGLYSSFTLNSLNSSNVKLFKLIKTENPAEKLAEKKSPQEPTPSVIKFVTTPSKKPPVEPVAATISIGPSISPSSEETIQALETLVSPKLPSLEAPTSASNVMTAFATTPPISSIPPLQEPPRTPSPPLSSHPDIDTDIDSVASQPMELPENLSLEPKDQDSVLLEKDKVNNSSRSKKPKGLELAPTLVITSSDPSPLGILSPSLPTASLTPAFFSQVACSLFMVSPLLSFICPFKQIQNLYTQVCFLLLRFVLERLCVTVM
# In short: as §1
# ETV2 = molecular target: T4, ETV2 (Homo sapiens, UniProt O00321 1-342); settings: protein: recombinant; tags: N-terminal GST; dsDNA, one strand shown
# T4 sequence: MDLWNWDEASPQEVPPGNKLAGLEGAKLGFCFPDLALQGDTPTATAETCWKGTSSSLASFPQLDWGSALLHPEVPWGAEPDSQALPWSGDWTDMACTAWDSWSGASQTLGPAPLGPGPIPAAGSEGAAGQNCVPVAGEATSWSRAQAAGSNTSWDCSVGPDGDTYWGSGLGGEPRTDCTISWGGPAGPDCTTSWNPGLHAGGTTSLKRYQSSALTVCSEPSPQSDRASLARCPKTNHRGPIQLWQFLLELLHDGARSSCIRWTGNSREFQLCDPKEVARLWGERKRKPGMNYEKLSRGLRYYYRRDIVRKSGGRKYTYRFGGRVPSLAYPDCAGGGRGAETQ
# In short: as §1
# ELF3 = molecular target: T5, ELF3 (Homo sapiens, UniProt P78545 1-371); settings: protein: recombinant; tags: N-terminal GST; dsDNA, one strand shown
# T5 sequence: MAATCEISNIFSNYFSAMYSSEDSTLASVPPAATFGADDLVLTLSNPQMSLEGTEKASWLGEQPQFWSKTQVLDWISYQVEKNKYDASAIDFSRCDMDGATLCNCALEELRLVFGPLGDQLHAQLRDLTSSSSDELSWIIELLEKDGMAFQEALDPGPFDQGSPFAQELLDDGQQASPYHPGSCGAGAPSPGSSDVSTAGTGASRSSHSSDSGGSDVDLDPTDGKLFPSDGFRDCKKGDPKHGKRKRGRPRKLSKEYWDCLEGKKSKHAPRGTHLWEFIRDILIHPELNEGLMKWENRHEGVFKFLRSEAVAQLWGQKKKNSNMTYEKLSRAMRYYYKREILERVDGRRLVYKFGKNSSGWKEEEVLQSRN
# In short: as §1
# CRX = CRX (Homo sapiens, UniProt O43186 1-299); settings: protein: recombinant; tags: N-terminal GST; dsDNA, one strand shown
# Sequence of CRX (O43186 whole entry): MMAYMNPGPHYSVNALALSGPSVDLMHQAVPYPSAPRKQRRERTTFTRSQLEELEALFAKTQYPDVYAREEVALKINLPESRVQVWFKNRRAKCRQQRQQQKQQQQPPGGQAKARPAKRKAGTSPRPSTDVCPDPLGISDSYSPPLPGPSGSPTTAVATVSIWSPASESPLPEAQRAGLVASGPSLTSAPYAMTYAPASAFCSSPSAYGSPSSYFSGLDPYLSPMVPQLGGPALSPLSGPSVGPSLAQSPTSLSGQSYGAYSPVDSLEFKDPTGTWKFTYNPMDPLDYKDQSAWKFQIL
# In short: as §1
# ETV1 = ETV1 (Homo sapiens, UniProt P50549 1-477); settings: protein: recombinant; tags: N-terminal GST; dsDNA, one strand shown
# Sequence of ETV1 (P50549 whole entry): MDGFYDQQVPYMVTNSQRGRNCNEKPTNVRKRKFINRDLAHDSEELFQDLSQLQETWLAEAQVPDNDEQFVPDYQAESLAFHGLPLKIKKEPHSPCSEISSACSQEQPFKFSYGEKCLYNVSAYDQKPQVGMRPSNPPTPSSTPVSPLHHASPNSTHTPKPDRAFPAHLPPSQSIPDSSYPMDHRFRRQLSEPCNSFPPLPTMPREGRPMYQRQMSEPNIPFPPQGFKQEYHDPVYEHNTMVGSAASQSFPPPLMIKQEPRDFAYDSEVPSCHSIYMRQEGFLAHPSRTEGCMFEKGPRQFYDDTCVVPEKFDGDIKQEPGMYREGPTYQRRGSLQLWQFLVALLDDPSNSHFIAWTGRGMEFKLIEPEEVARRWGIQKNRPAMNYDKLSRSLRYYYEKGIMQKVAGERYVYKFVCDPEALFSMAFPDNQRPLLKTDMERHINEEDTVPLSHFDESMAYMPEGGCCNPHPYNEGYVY
# In short: as §1
# ERF = molecular target: T6, ERF (Homo sapiens, UniProt P50548 1-548); settings: protein: recombinant; tags: N-terminal GST; dsDNA, one strand shown
# T6 sequence: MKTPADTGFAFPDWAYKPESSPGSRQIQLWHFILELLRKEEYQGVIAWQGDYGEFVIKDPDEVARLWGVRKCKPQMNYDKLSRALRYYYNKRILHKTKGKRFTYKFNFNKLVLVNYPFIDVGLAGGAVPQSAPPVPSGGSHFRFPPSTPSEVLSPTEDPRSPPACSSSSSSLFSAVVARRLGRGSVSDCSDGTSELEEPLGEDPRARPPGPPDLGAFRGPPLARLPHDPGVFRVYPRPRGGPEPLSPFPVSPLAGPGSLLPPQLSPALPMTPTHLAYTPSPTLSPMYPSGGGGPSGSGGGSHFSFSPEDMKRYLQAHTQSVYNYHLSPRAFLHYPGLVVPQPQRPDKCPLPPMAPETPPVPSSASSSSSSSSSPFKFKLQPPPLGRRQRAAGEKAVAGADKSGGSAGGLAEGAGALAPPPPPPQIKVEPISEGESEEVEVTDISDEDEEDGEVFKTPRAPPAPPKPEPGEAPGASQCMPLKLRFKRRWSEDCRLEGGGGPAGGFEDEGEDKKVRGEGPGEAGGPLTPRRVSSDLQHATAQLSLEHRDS
# In short: as §1
# ETV3L = molecular target: T7, ETV3L (Homo sapiens, UniProt Q6ZN32 1-361); settings: protein: recombinant; tags: N-terminal GST; dsDNA, one strand shown
# T7 sequence: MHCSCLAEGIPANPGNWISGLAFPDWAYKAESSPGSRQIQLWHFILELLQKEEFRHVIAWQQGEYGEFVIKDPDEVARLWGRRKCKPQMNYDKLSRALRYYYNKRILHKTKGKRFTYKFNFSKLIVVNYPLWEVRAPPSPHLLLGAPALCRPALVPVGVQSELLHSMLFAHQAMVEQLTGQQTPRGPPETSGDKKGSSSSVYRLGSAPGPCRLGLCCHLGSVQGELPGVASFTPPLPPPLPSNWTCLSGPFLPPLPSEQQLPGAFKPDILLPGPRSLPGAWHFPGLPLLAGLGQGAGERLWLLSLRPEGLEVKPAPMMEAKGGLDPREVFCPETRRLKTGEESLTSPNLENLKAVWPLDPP
# In short: as §1
# ETS2 = molecular target: T8, ETS2 (Homo sapiens, UniProt P15036 1-469); settings: protein: recombinant; tags: N-terminal GST; dsDNA, one strand shown
# T8 sequence: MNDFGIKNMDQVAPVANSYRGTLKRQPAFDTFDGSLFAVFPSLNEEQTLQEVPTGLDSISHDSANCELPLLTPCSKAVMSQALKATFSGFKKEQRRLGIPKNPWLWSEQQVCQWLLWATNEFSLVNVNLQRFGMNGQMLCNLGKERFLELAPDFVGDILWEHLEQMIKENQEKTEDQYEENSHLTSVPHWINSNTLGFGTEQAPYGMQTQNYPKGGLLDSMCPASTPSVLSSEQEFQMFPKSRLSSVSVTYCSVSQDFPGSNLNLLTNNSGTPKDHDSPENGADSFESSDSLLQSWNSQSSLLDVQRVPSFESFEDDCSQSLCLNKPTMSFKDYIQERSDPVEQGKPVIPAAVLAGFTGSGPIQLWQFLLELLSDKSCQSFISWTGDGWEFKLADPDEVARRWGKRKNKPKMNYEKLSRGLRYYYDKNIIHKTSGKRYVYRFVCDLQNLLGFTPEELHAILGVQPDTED
# In short: as §1
# SPDEF = molecular target: T9, SPDEF (Homo sapiens, UniProt O95238 1-335); settings: protein: recombinant; tags: N-terminal GST; dsDNA, one strand shown
# T9 sequence: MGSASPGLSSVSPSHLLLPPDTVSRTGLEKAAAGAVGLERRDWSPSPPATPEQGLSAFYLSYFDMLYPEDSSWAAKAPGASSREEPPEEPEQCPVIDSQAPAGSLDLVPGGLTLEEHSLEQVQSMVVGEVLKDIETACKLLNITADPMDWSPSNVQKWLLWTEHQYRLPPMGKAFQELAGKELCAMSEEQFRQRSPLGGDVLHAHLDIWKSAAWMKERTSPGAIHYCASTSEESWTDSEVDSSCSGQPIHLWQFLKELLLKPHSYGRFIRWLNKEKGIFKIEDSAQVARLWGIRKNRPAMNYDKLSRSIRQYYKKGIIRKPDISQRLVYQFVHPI
# In short: as §1
# ETV7 = molecular target: T10, ETV7 (Homo sapiens, UniProt Q9Y603 1-341); settings: protein: recombinant; tags: N-terminal GST; dsDNA, one strand shown
# T10 sequence: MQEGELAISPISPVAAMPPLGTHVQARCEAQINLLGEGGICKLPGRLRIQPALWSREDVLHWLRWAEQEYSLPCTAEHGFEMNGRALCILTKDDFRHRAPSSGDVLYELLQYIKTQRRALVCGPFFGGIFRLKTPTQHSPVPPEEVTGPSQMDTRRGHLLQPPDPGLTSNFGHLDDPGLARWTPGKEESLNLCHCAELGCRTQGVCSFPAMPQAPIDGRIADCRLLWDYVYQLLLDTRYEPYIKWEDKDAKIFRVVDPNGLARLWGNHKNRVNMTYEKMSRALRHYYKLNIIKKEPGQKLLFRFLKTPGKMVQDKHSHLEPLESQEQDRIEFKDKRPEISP
# In short: as §1
# ELF5 = molecular target: T11, ELF5 (Homo sapiens, UniProt Q9UKW6-2 1-255); settings: protein: recombinant; tags: N-terminal GST; dsDNA, one strand shown
# T11 sequence: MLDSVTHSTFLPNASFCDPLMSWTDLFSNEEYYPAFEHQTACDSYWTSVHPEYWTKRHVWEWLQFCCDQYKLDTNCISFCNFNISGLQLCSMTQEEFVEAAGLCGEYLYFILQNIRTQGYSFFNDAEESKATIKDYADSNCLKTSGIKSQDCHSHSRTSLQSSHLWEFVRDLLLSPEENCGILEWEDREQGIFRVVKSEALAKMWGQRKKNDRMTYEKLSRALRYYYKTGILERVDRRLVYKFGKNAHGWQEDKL
# In short: as §1
# ETV3 = molecular target: T12, ETV3 (Homo sapiens, UniProt P41162-2 1-143); settings: protein: recombinant; tags: N-terminal GST; dsDNA, one strand shown
# T12 sequence: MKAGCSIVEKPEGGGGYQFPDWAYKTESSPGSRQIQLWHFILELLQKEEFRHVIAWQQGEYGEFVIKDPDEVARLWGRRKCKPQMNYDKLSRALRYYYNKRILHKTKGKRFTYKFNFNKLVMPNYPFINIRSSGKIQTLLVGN
# In short: as §1
# ETV6 = ETV6 (Homo sapiens, UniProt P41212 1-452); settings: protein: recombinant; tags: N-terminal GST; dsDNA, one strand shown
# Sequence of ETV6 (P41212 whole entry): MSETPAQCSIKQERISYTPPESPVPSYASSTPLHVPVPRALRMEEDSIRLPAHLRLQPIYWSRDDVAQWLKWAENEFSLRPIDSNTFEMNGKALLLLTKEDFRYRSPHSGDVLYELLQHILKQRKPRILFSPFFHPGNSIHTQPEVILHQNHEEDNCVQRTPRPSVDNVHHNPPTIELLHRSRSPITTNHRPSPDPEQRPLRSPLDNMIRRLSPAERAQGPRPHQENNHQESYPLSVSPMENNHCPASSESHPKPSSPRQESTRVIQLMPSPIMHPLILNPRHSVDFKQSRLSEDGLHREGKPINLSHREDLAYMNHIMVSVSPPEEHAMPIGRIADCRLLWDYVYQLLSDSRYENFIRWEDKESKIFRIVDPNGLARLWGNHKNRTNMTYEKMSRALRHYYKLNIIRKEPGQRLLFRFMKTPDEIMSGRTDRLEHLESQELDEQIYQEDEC
# In short: as §1
sequence,measurement,setting,value
TATCCT,binding signal,FEV,"1.94 fold enrichment (6-mer frequency, TF over GST control)"
same,binding signal,ETV5,"1.95 fold enrichment (6-mer frequency, TF over GST control)"
same,binding signal,HSF1,"1.72 fold enrichment (6-mer frequency, TF over GST control)"
same,binding signal,SPIC,"1.87 fold enrichment (6-mer frequency, TF over GST control)"
same,binding signal,ELF4,"1.65 fold enrichment (6-mer frequency, TF over GST control)"
same,binding signal,ELK4,"1.83 fold enrichment (6-mer frequency, TF over GST control)"
same,binding signal,ETV2,"1.93 fold enrichment (6-mer frequency, TF over GST control)"
same,binding signal,ELF3,"1.59 fold enrichment (6-mer frequency, TF over GST control)"
same,binding signal,CRX,"2.28 fold enrichment (6-mer frequency, TF over GST control)"
same,binding signal,ETV1,"1.72 fold enrichment (6-mer frequency, TF over GST control)"
same,binding signal,ERF,"1.67 fold enrichment (6-mer frequency, TF over GST control)"
same,binding signal,ETV3L,"1.82 fold enrichment (6-mer frequency, TF over GST control)"
same,binding signal,ETS2,"1.81 fold enrichment (6-mer frequency, TF over GST control)"
same,binding signal,SPDEF,"2.67 fold enrichment (6-mer frequency, TF over GST control)"
same,binding signal,ETV7,"1.67 fold enrichment (6-mer frequency, TF over GST control)"
same,binding signal,ELF5,"2.65 fold enrichment (6-mer frequency, TF over GST control)"
same,binding signal,ETV3,"1.8 fold enrichment (6-mer frequency, TF over GST control)"
same,binding signal,ETV6,"1.82 fold enrichment (6-mer frequency, TF over GST control)"
